# Measured values: publication PMC5540273 (PLoS ONE, 2017)
# Assays:
# Details in all cases: concentration: 1 μM, replicates: in singlicate; n = 1
# HASPIN = test system: T1, HASPIN
# T1 construct: gene GSG2
# HCK = test system: HCK
# HIPK1 = test system: HIPK1
# HIPK2 = test system: HIPK2
# HIPK3 = test system: HIPK3
# HIPK4 = test system: HIPK4
# HPK1 = test system: HPK1
# HUNK = test system: HUNK
# ICK = test system: ICK
# IGF1R = test system: IGF1R
# 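Also: KINOMEscan kinase panel screen.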
Structure (SMILES),%Inh (HASPIN),%Inh (HCK),%Inh (HIPK1),%Inh (HIPK2),%Inh (HIPK3),%Inh (HIPK4),%Inh (HPK1),%Inh (HUNK),%Inh (ICK),%Inh (IGF1R)
COc1cccc(C2=C(Nc3cccc(O)c3)C(=O)NC2=O)c1 [SB-390771],4%,0%,0%,0%,29%,0%,51%,0%,3%,19%
Cc1ccc(O)cc1Nc1ccnc2ccc(C(C)(C)C)cc12 [GW856805],44%,93.8%,20%,0%,28%,0%,0%,0%,37%,0%
Cc1ccc(NC(=O)c2ccnc(N3CCCCC3)c2)cc1-c1ccc(C(=O)NCC2CC2)cc1 [GW775610],0%,0%,11%,9%,0%,0%,24%,0%,25%,0%
Cc1cccc(Nc2nc(NCCN)ncc2C(N)=O)c1 [GSK1292139],56%,25%,0%,0%,7%,0%,85%,0%,13%,0%
CCOc1nccc(-c2c(-c3ccc(F)cc3)ncn2C2CCNCC2)n1 [SB-249175],0%,0%,59%,44%,44%,6%,12%,0%,65%,0%
COc1ccc(NC(=O)c2ccoc2)cc1-c1ccc(C(=O)NCC2CC2)cc1 [GW810437],23%,26%,5%,18%,7%,6%,0%,31%,13%,0%
O=C(O)C(F)(F)F.O=c1[nH]ccc2nc(N[C@@H]3CCNC3)nc(Nc3ccc4c(c3)S(=O)(=O)CC4)c12 [GSK2181306],90%,59%,75%,84%,93.3%,56%,96.7%,0%,68%,19%
Nc1ncc(-c2cn[nH]c2)c2scc(-c3ccc4c(c3)CCN4C(=O)Cc3ccccc3)c12 [GSK2593067],0%,92.6%,0%,1%,4%,0%,94%,0%,0%,4%
CC(C)c1nc(-c2ccc(F)c(NS(=O)(=O)c3c(F)cccc3F)c2)c(-c2ccnc(Nc3ccc(N4CCOCC4)nc3)n2)s1 [GSK1804250],18%,98.4%,17%,0%,30%,72%,56%,7%,0%,8%
CN(c1ccc(NC(=O)Nc2cccc(Cl)c2)cc1)c1ccnc(N)n1.Cl [GW830707],32%,0%,0%,18%,0%,79%,0%,51%,7%,0%
CN(C)CCNS(=O)(=O)c1ccc(-c2ccnc3[nH]ccc23)cc1 [GSK977620],84%,0%,82%,82%,90.5%,43%,42%,0%,5%,2%
CCNC(=O)/C=C/c1n[nH]c2cc(Sc3ccccc3C(=O)NC)ccc12,14%,7%,23%,2%,22%,0%,8%,0%,0%,10%
CSc1ccc(NC2=C(c3ccc(Cl)cc3)C(=O)NC2=O)cc1 [SB-317658],0%,32%,2%,3%,7%,6%,9%,4%,19%,3%
Cc1ccc(Nc2ccnc(Nc3ccc(C)c(F)c3)n2)cc1O.Cl [GW582868],10%,29%,0%,0%,0%,4%,30%,0%,2%,0%
CC(C)c1nc(-c2cccc(NS(=O)(=O)c3c(F)cccc3F)c2)c(-c2ccnc(Nc3ccc(N4CCOCC4)nc3)n2)s1.Cl [GSK1723980],0%,98.3%,93.2%,57%,69%,83%,55%,0%,32%,0%
Cc1ccc(O)cc1Nc1ccnc2cc(-c3ccc(CN4CCCCC4)o3)ccc12 [GW557777],0%,99.4%,0%,0%,0%,0%,37%,32%,0%,0%

Structure (SMILES),%Inh (HASPIN),%Inh (HCK),%Inh (HIPK1),%Inh (HIPK2),%Inh (HIPK3),%Inh (HIPK4),%Inh (HPK1),%Inh (HUNK),%Inh (ICK),%Inh (IGF1R)
Cc1ccc(NC(=O)c2ccc(Cl)c(Cl)c2)cc1-c1ccc(C(=O)Nc2ccncc2)cc1 [GSK1398460],0%,9%,0%,0%,17%,0%,40%,25%,0%,19%
CN(C)CCOc1ccc(-c2cc(-c3ccc(Cl)c(O)c3)c(-c3ccncc3)[nH]2)cc1.Cl.Cl [SB-684387],18%,51%,2%,0%,1%,4%,39%,0%,0%,0%
COc1cccc(NC(=O)NCCNc2ccnc(Nc3ccc(F)cc3)n2)c1 [GSK1379879],0%,0%,0%,0%,7%,0%,34%,11%,10%,0%
O=C(Nc1n[nH]c2nc(-c3ccccc3)ccc12)C1CC1 [SB-708999],0%,7%,0%,29%,0%,8%,54%,0%,4%,6%
CC(C)NCC(Cc1ccccc1)NC(=O)c1cc(Br)c(-c2ccnc3[nH]ccc23)s1.Cl.Cl (centres unmarked) [GSK1383281],89%,0%,30%,0%,35%,91.6%,44%,0%,11%,4%
Cl.Cl.NCC(NC(=O)c1cc(-c2cccnc2)c(-c2ccnc3[nH]ccc23)s1)c1ccccc1 (centres unmarked) [GSK1323434],96.4%,0%,69%,67%,86%,64%,59%,0%,4%,0%
Nc1cccc(-c2ccc3c(N)n[nH]c3c2)c1 [GSK2193613],90.5%,0%,0%,0%,100%,0%,48%,23%,0%,8%
Cl.Cl.NC(CNC(=O)c1cc(Br)c(-c2ccnc3[nH]ccc23)s1)c1ccccc1 (centres unmarked) [GSK1322949],92.6%,0%,65%,68%,73%,97.3%,69%,0%,0%,0%
Fc1cc(Cl)ccc1Nc1ccnc2cc(-c3ccc(CN4CCSCC4)o3)ccc12 [GW560106],28%,95.3%,3%,0%,0%,0%,20%,71%,0%,25%
Cc1cccc(Nc2nc(N[C@H]3CCCC[C@H]3N)ncc2C(N)=O)c1.Cl [GSK986310],18%,0%,0%,0%,21%,0%,79%,0%,16%,0%
COc1cccc(-c2nc(-c3ccccc3)[nH]c2-c2ccncc2)c1 [SB-610250],66%,0%,0%,0%,15%,7%,43%,31%,3%,16%
Cc1nn2c(=O)cc(N3CCO[C@H](C)C3)nc2n1Cc1cccc(Cl)c1Cl [GSK2373693],3%,22%,10%,30%,78%,0%,25%,0%,15%,10%
Cc1ccc(NC(=O)c2cccc(N3CCCCC3)c2)cc1-c1ccc(C(=O)NCC2CC2)cc1 [GSK1917008],0%,0%,0%,0%,14%,17%,38%,0%,23%,9%
CN(C)c1ncnc2nc[nH]c12 [SKF-31736],0%,3%,23%,12%,15%,0%,0%,0%,0%,0%
N#CC1(c2cccc(C(=O)Nc3cccc(Oc4ccc5nc(NC(=O)C6CC6)sc5n4)c3)c2)CC1,38%,98.3%,6%,0%,0%,78%,40%,32%,0%,0%
COC(=O)Nc1nc2cc(Oc3ccc(NC(=O)Nc4cccc(SC)c4)cc3)ccc2[nH]1.Cl [GW697999],0%,12%,5%,0%,1%,36%,30%,28%,0%,5%
